KDM5B inh = inhibitors of human KDM5B histone demethylase | Q9UGL1 | KDM5B demethylase, FDH-coupled NADH fluorescence (FDH is formaldehyde dehydrogenase) | Potency, µM (titrated, usually from 57.7 µM), hits mostly inhibitors | hit rate 2.6% among 220,000 | AID 1347165; active means well fitted inhibition curve with a large enough effect; further: 0% is about no effect; nearly all actives have a fitted effect of over 70% in size
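Inhibition is measured as reduced NADH fluorescence generation from FDH coupling to formaldehyde release. Truncated KDM5BΔAP at 200 nM final acts on H3K4me3 peptide (12.5 µM in substrate mix) in pH 7.5 HEPES buffer with Tween-20, 30 min, room temperature.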
An asterisk follows results filed as active; i = inactive. Shown is part of a subset that was picked to be rich in hits. Potency means the concentration at half of the fitted maximal effect.

SMILES	KDM5B inh
Cc1ccc(-c2ccc3nnc(CNC(=O)c4ccccc4C)n3n2)cc1C	28.2µM*
NS(=O)(=O)c1ccc(NC(=O)CCc2nc3ccccc3c(=O)[nH]2)cc1	i
COc1cc(NC(=O)C2CN(S(=O)(=O)C3CC3)CC23CCCCC3)cc(OC)c1 (stereo not given)	i
COc1ccc(CC(=O)N[C@@H]2CN(c3ccncn3)C[C@H]2CO)cc1	i
O=C(NCc1ccc(F)cc1)c1nc(-c2cccnc2)c2cnccn12	i
Cc1noc(C)c1-c1nccc2c(=O)cc(-c3ccccn3)oc12	28.2µM*
COc1ccc(-c2ccnc(-c3nnc(C)n3C3CCCCC3)c2)cc1OC	35.5µM*
CC(C)S(=O)(=O)N1CCC(Oc2ncccc2C(=O)N(C)C)C1 (stereo not given)	i
COC1CCN(c2cc(-c3cccnc3)nc3c(C)noc23)CC1	i
CC(C)CC(=O)Nc1ccc(OCc2cc(=O)n3ccsc3n2)cc1	i
Cc1nn(-c2ccccc2)c(C)c1CC(=O)N1CCN(S(=O)(=O)c2ccccc2F)CC1	i
COCc1ccc2c(c1)c(OC(C)(C)C(=O)NC(C)C)nn2Cc1cccc(OC)c1	35.5µM*
Cc1noc(C)c1CN(C)Cc1ccc2c(c1)OCO2	i
Cc1ccc(C2C(C#N)=C(N)Oc3c2oc(CO)cc3=O)cc1C (stereo not given)	i
CC(C#N)CN(C)C(=O)Cc1coc(-c2ccccc2)n1 (stereo not given)	i
CCc1noc(-c2ccn3c(CNC(=O)c4cccc(F)c4)nnc3c2)n1	i
Cc1ccc(/C(O)=C2\C(=O)C(=O)NC2c2cccc(F)c2)cc1 (stereo not given)	i
O=C(NCc1ccc(Cl)cc1)c1ccnc2[nH]ccc12	28.2µM*
NC(=O)c1ccc(NC(=O)C(F)(OC(F)(F)C(F)(F)C(F)(F)F)C(F)(F)F)cc1 (stereo not given)	i
CCNC(=O)N1CCC(Cc2ccc(C(=O)NCCN3CCCCC3)cc2)CC1	i
O=C(N[C@@H]1CCC[C@@H]1C(=O)NCCc1ccccc1)c1ccncc1	i
CN(C)c1ccc(C(=O)N2CCc3cn(C)c4cccc(c34)C2)cc1	i
Cc1ccc(N=C2NN=C(c3cc(C)n(CC4CCCO4)c3C)CS2)cc1C (stereo not given)	i
Cc1cccc(CCCCCCCCCCCC(=O)O)c1	i
CC(C)CNC(=O)C(=O)NC1CC(C)(C)NC(C)(C)C1	i
SMILES	KDM5B inh
COc1cc(CC(=O)OC(C)c2ccc(F)cc2)cc(OC)c1OC (stereo not given)	i
CC1(C(=O)N2CCC(c3ccccc3)CC2)CCc2cnc(N3CCOCC3)nc21 (stereo not given)	31.6µM*
COc1ccccc1NC(=O)COc1cc(O)c2c(=O)cc(-c3ccccc3)oc2c1	i
CN1CC(=O)N(c2cccnc2)Cc2c1ncnc2N1CCN(c2ncccn2)CC1	i
NCCn1cc(C(=O)NCC(c2cccnc2)N2CCCCC2)nn1 (stereo not given)	i
COCc1ccc2c(c1)c(OC(C)(C)C(=O)NC1CCC(O)CC1)nn2Cc1ccccc1 (stereo not given)	25.1µM*
COc1cccc(C(=O)N[C@@H]2CN(c3ncccn3)C[C@H]2CN(C)C)c1	31.6µM*
Fc1ccc(/C=N/Nc2c(Cl)cc(Cl)cc2Cl)c(F)c1	i
CCOC(=O)N1CCN(C(=O)c2cc3cc(C)ccc3[nH]2)CC1	i
O=C(Nc1cccc(F)c1)c1cnc(-c2ccc(F)cc2)nc1-c1ccncc1	i
CC(C)NC(=O)Cn1ccc2ccc(Cl)cc21	i
COCc1cccc(-c2ccc3ncn(-c4ccc(F)cc4F)c(=O)c3n2)c1	31.6µM*
CCc1nnsc1C(=O)NCC(C)(C)c1ccc(Br)cc1	i
CCCCN1C(=O)C(NC(=O)c2ccc(C(C)(C)C)cc2)(C(F)(F)F)C2=C1CC(C)(C)CC2=O (stereo not given)	i
Cc1nc2ccc(Cl)c([N+](=O)[O-])c2nc1C	i
CCCCN1CCN(C(=O)c2cc(NC(=O)C3CCC3)cc3nc(C)ccc23)CC1	31.6µM*
Cc1cc(=O)n(CC(=O)NCc2ccccc2)c(N(C)Cc2ccccc2)n1	i
COCCN1C(=O)c2ccc(C(=O)Nc3cccnc3)cc2C1=O	i
Cc1ccc2nc(C3CCCN(Cc4cccc(-c5cccnc5)c4)C3)[nH]c(=O)c2c1 (stereo not given)	i
COc1ccccc1NC(=O)Cn1c(C)cc(C)c(C#N)c1=O	i
O=C(CC1CCCCC1)N1CCC2(CC1)CC(N(Cc1ccc(F)cc1)C1CC1)CCO2 (stereo not given)	i
COCCN1Cc2nc(-c3cccc(OC(F)(F)F)c3)ccc2OCC1=O	i
Cc1ccc(C)c(C(=O)Nc2ccc(-c3nc4ccccc4s3)cc2)c1	i
COc1ccc(N2CC(c3noc(-c4cc(OC)c(OC)c(OC)c4)n3)CC2=O)cc1OC (stereo not given)	i
CCn1c(SCC(=O)Nc2oc(C)c3c(C)n[nH]c(=O)c23)nnc1C1CC1	i
SMILES	KDM5B inh
Cc1ccc2nc([C@H]3CCN(C4CCC4)C3)[nH]c2c1	28.2µM*
CCOc1ccc(-c2cc3c(=O)n(CCNC(=O)c4cnccn4)ccn3n2)cc1	25.1µM*
COCCNc1cc(-c2ccc3ccccc3n2)c2cc[nH]c2n1	i
C=C(C)Cn1c(NCCCOCC)nc2c1c(=O)[nH]c(=O)n2C	i
FC(F)(F)c1ccc(SCc2csc(-c3ncccn3)n2)nc1	i
COCCn1c(C(=O)NCc2ccc(OC)cc2)nc2ccccc2c1=O	i
COc1cc(CN(C)C(=O)c2c(C)noc2-c2ccc(C(C)(C)C)cc2)cc(OC)c1OC	i
CCc1ccccc1NC(=O)c1ccc2ccccc2n1	i
COCCNC(=O)COC(=O)c1cc(-c2cccs2)nc2ccccc12	i
CCC(C)NC(=O)Cn1c(=O)c2c(C(=O)OC)cc(C)nc2n(-c2ccccc2)c1=O (stereo not given)	i
CCC(C)(C)C(=O)N1CCC(C(=O)NC2CCCCCC2)CC1	i
CC(=O)Nc1ccc(-c2csc(NC(=O)c3cc4cnn(C(C)C)c4nc3C)n2)cc1	i
CCC(=O)N/N=C(/C)c1ccccc1	i
COc1cc(/C=N/NC(=O)CNc2cccc(C(F)(F)F)c2)ccc1OC(=O)c1ccccc1F	i
CCCc1noc(C(C)N2CCC(c3nc4cc(Cl)ccc4o3)CC2)n1 (stereo not given)	i
CC(C)c1noc(-c2ccc(OCC(=O)NCc3cc(F)cc(F)c3)cc2)n1	i
CN(C)Cc1nnc(C2CC(NC(=O)c3cn(-c4ccccc4)nn3)C2)n1C (stereo not given)	i
CCc1nc2c(=O)n(CC(=O)NCc3cccnc3)nc(C)c2s1	i
CN(Cc1ccco1)C(=O)c1ccc(-c2ccc(N3CCCCCC3)nc2)cc1	28.2µM*
CC(=O)Nc1ccc(-c2nnc3n2CCCC3)cc1	i
COc1ccc(-c2nc(C(=O)N3CCN(c4ncccn4)CC3)n3ccccc23)cc1	31.6µM*
Cc1noc(-c2cccs2)c1C(=O)NC(C)c1cccc2ccccc12 (stereo not given)	31.6µM*
Cc1oc(-c2ccc(Cl)cc2)cc1C(=O)Nc1nccs1	i
O=C(CCc1nc2ccc(Cl)cc2[nH]1)N1CCc2nc3cc(-c4ccccc4)[nH]n3c(=O)c2C1	22.4µM*
